# From PubChem BioAssay
# An excerpt weighted towards active compounds, which were near 11% of everything screened.
# HttQ103 aggreg: inhibitors of mutant huntingtin aggregate formation in PC12 cells; PC12 HttQ103-GFP aggregates, Acumen cytometry, 40 h; Potency, µM (series often up to 46.1 µM), inactives show at the top dose activity change, negative = inhibition, most hits filed as inhibitors; 220,000 compounds, 1.1% hits; AID 1688; active = well fitted curve in the direction sought with a large enough effect; inconclusive = small, poorly fitted or top-dose-only effect, or another doubt; inactive = no such curve, though single readings can be large; an effect the other way counts as inactive or inconclusive; note: potency is the fitted concentration of half-maximal effect; % is set by controls: 0 for no effect and ±100 for the full control effect; nearly all actives have a fitted effect of over 60% in size
#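 Aggregate formation scored by laser-scanning cytometer (488 excitation, 500–530 emission) in lysed PC12 cells expressing Q103-GFP after 100 nM tebufenozide induction; library tested in dose series, with ATPLite reagent added in the multiplex.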
# PNC inhibitor: blocks assembly of the perinucleolar compartment | PC3M PTB-GFP, PNC prevalence imaging, 16 h; hits give low values | activity change (PNC), negative = inhibition, % at 10 µM | 140,000 compounds, 3.1% hits | AID 2417;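 active = readout at or below -70, meaning at least 70% loss of cells showing the perinucleolar compartment, a nuclear body marking cancer cells; inconclusive = readout between -30 and a set limit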;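 note: plate controls were DMSO wells for no effect and camptothecin positive control wells for full effect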
#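 PC3M cells stably expressing PTB-GFP, 750–1000 cells/well, treated 16 h at 37 °C with compound (23 nl of library stock), in duplicate. After paraformaldehyde fixation and Hoechst stain, imaged at 20x; PNC prevalence scored by image analysis.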
# HPGD inh: inhibitors of human 15-hydroxyprostaglandin dehydrogenase (HPGD); P15428; purified HPGD, NADH fluorescence kinetic, PGE2 substrate; Potency, µM, without a hit: at the top dose activity change, negative = inhibition, actives largely listed as inhibitors; 150,000 compounds, 4.3% hits; AID 894; note: potency is the fitted concentration of half-maximal effect; % is set by controls: 0 for no effect and ±100 for the full control effect
# Target sequence (P15428 whole entry, looked up): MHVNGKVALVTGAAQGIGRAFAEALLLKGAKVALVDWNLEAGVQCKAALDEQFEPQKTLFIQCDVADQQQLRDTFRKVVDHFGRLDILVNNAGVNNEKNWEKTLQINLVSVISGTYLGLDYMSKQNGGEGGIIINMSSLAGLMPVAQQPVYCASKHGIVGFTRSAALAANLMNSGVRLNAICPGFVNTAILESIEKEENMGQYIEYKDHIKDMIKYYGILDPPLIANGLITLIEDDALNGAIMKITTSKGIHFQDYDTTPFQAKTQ
#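 20 nM HPGD preincubated 15 min at room temperature with compound in 50 mM Tris-HCl pH 8, 0.01% Tween 20. Started with 1 mM NAD+ and 30 uM prostaglandin E2; NADH fluorescence (360/450 nm) read 5 times over 30-s intervals, last minus first.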
# RGS12 GoLoco inh: inhibitors of human Gai1-RGS12 GoLoco interaction (red fluorophore); Gai1:RGS12 GoLoco peptide FP, rhodamine, 10 min; P63096; 230,000 compounds, 0.44% hits; Potency, µM (titrated, usually from 61.6 µM), for inactives: at the top dose activity, negative = inhibition, hits mostly inhibitors; active = well fitted inhibition curve with a large enough effect, not every such curve was filed as active; inactive = no such curve, though single readings can be large or run the other way; note: potency is the fitted concentration of half-maximal effect; % is set by controls: 0 for no effect and ±100 for the full control effect; nearly all actives have a fitted effect of over 30% in size
# Target sequence (P63096 whole entry, looked up): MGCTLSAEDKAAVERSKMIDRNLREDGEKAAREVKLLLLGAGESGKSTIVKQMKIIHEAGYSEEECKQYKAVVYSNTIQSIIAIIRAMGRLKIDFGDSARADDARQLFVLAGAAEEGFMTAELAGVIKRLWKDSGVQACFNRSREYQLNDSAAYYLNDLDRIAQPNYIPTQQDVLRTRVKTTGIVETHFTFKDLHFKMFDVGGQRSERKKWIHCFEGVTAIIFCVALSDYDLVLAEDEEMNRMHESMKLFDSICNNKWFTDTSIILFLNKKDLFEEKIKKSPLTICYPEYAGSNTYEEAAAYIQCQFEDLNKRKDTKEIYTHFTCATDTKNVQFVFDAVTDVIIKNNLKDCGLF
# HTT cytoprotect: cytoprotection in Huntington HTT-Q103 PC12 cell model. PC12 HTT-Q103 induced, cytoprotection, ATP luminescence, 40 h. Potency, µM (top dose mostly 56.4 µM), without a hit: cytoprotection (ATP increase), hits mostly activators. 230,000 compounds, 0.14% hits. AID 1471; active = well fitted curve in the direction sought with a large enough effect; inconclusive = small, poorly fitted or top-dose-only effect, or another doubt; inactive = no such curve, though single readings can be large; an effect the other way counts as inactive or inconclusive; note: potency is the fitted concentration of half-maximal effect; % of control where 0% means no effect; nearly all actives have a fitted effect of over 45% in size
#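 PC12 cells with ecdysone-inducible HTT exon 1 Q103-GFP, induced with 100 nM tebufenozide and co-treated with library compounds in a dose series (1536-well, 1500 cells/well). Cytoprotection read as ATP content by ATPlite luminescence.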
# ALDH1A1 block: ALDH1A1 (human) enzyme inhibition; 220,000 compounds, 7.3% hits; Purified ALDH1A1, NADH fluorescence, propionaldehyde substrate; AID 1030; P00352; Potency, µM (top dose mostly 75.3 µM), without a hit: top-dose activity, negative = inhibition, usual class: inhibitors;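 note: potency is the fitted concentration of half-maximal effect; plate controls were no enzyme wells and a reference inhibitor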
# Active calls of the source: *; ? = inconclusive; nt = no result shown; [ ] = remark or other dose. Unless noted, calls come from the whole dose curve; as a rule, active = well fitted inhibition curve with a large enough effect (not every such curve was filed as active); inconclusive = small, poorly fitted or top-dose-only effect, or another doubt; inactive = no such curve, though single readings can be large or run the other way.
SMILES,HttQ103 aggreg,PNC inhibitor,HPGD inh,RGS12 GoLoco inh,HTT cytoprotect,ALDH1A1 block
COc1ccccc1/C=C/C(=O)Oc1cccc2cccnc12,-3%,nt,nt,8%,7%,?
CCOc1ccc(S(=O)(=O)N/N=C(\C)c2ccc(OC)cc2OC)cc1,-15%,nt,nt,0%,-15%,22µM*
CC(=C/c1ccccc1)/C=N/n1c(-c2ccco2)n[nH]c1=S,-17%,-26,5µM*,-7%,-19%,?
Cc1ccc(SCC(=O)NCC(C)C)cc1,4%,-15,16µM*,-3%,4%,-1%
O=S(=O)(c1ccccc1)N1CCC2(CC1)CN(c1ccncc1)C2,nt,nt,-27%,-24%,-47%,-8%
COCCCNC(=S)Nc1ccc(N2CCCCC2)cc1,15%,nt,nt,5%,-10%[10 µM],-12%
Cc1cc(=O)[nH]c(/N=C(\N)Nc2ccc(Cl)cc2)n1,nt,nt,-7%,-3%[14.2 µM],7%[10 µM],-8%[13.5 µM]
CCN1C(=O)CSc2ccc(C(=O)NC3CCCCC3)cc21,-12%,?,-4%,1%,-30%,13µM*
CCOC(=O)c1cc(-c2ccccc2)n(CC(=O)Nc2ccc(OC)c(OC)c2)c1C,16%,-88*,-5%,8%,25%[10 µM],8%
O=C(c1ccc2c(c1)N(Cc1cccc(Cl)c1)C(=O)c1ccccc1S2(=O)=O)N1CCN(c2ccccn2)CC1,4%,nt,nt,8%,-23%,20µM*
Cc1cccc(N2CC3=C(C2=O)C(c2ccccc2)NC(=O)N3C)c1 (stereo not given),-4%,-81*,-7%,5%,-8%[0.074 µM],-8%
CCn1c(=S)[nH]c2c(c1=O)C(C)(C)Cc1ccccc1-2,14%[9.22 µM],nt,nt,4%,?,4%
CCC(c1nnnn1Cc1ccco1)N1CCN(C(=O)c2ccco2)CC1 (stereo not given),-4%,3,0%,1%,-13%,?
O=C1C[C@@H](O)[C@@H](O)[C@H]2[C@@H]3C(=O)N(C4CCCCC4)C(=O)[C@@H]3CC[C@H]12,nt,nt,nt,nt,-38%[10 µM],-13%[13.5 µM]
CCCc1ccc(C(=O)Cn2nc(C(=O)O)c3ccccc3c2=O)cc1,18%,nt,nt,6%,nt,8%
CC1CCc2sc(NC(=S)NC(=O)c3ccccc3)c(C#N)c2C1 (stereo not given),16%,-80*,-24%,22%,-1%[10 µM],10µM*
COc1ccc2c(=O)c(Oc3ccc(C(=O)O)cc3)c(C(F)(F)F)oc2c1,?,nt,nt,8%,-23%,21%
CCN(c1cccc(C)c1)c1ncnc2nc[nH]c12,8.9µM*,?,-11%,7%,0%[10 µM],7%
CC1CCCN(c2nc3c(c(=O)[nH]c(=O)n3C)n2CCSc2nc3ccccc3o2)C1 (stereo not given),9%,-20,-10%,-17%,-15%,5%
Cn1nnnc1SCC(=O)Nc1c(Cl)cccc1Cl,15%,-26,22µM*,2%,0%,-9%
CC(C)OC(=O)Cn1nnc(-c2ccccc2)n1,-7%[1.84 µM],-9,-3%,-1%,30%,4%
CCOC(=O)c1oc2ccc(Cl)cc2c1NC(C)=O,7%,nt,nt,-4%,-28%,-2%
C=CCC1Cc2c(cccc2[N+](=O)[O-])C(CC=C)N1 (stereo not given),0%[9.22 µM],nt,nt,38%,9%[10 µM],16µM*
C(=Nc1ccc2c(c1)Cc1ccccc1-2)c1ccccn1,nt,nt,-7%,1%[14.2 µM],-14%[10 µM],-13%[13.5 µM]
CC1(C)CC2CC(C)(CN2C(=O)COc2cccc3ccccc23)C1 (stereo not given),6%,3,32µM*,10%,4%,4%
SMILES,HttQ103 aggreg,PNC inhibitor,HPGD inh,RGS12 GoLoco inh,HTT cytoprotect,ALDH1A1 block
CC1(C)CC(=O)C(Sc2ccccc2)=C(O)C1,-5%[9.22 µM],nt,nt,11%,14%[10 µM],20µM*
Cc1ccc(OCC(=O)Nc2ccc(N3CCOCC3)cc2)c([N+](=O)[O-])n1,-28%,nt,nt,5%,-24%,3%
CCN(CC)C(=O)C1CCCN(Cc2ccccc2F)C1 (stereo not given),6%,15,-8%,-4%,-2%,-10%
O=C(COc1ccccc1)N1CCN(c2ncnc3c2cnn3-c2ccccc2)CC1,?,-97*,-12%,14%,13%[10 µM],7.1µM*
COc1ccc(OCCC(=O)Nc2cc(C)on2)cc1,-15%,18,-4%,-3%,12%,22µM*
S=C([S-])NCCNC(=S)[S-].[Zn+2],nt,nt,10µM*,45%,?,11µM*
COc1ccc2ccccc2c1C1CC(=O)N2CN(C)CSC2=C1C#N (stereo not given),8%,23,6.3µM*,-29%,-3%[0.074 µM],8.9µM*
Cc1cc(O)c(C=O)c2c1C(=O)Oc1c(C)c(O)c3c(c1O2)C(O)OC3=O (stereo not given),nt,nt,10µM*,11%,?,?
CCn1ncc(CNC(=O)c2cccc([N+](=O)[O-])c2)c1C,-12%,-92*,-2%,-6%,-37%[10 µM],12%
Cc1[nH]nc(SCC(=O)N2CCC(C)CC2)c1[N+](=O)[O-],-17%,43,6.3µM*,52%,11%,10µM*
CCOc1ccc(N2C(=O)CC(N(Cc3ccco3)C(C)=O)C2=O)cc1 (stereo not given),-5%[9.22 µM],nt,nt,16%,-4%[10 µM],20µM*
O=C(Nc1ccc(Oc2ncnc3cc(Cl)ccc23)nc1)c1cccs1,3%[9.22 µM],nt,nt,5%,29%[10 µM],nt
COc1ccc(OC)c(S(=O)(=O)N2CCC(C(=O)NCCc3ccccc3)CC2)c1,6%,-23,-20%,-6%,-21%,5µM*
CCCCCCCCCCCCCCCC(=O)NC[C@@H](COP(=O)([O-])OCC[N+](C)(C)C)OCC,nt,nt,nt,nt,2%[1.9 µM],nt
CCn1c(=O)cc(OCC(=O)N2CCN(c3ccc(F)cc3)CC2)c2ccccc21,?,nt,nt,3%,-49%,-12%
Clc1ccccc1-c1nc(NCc2cccnc2)c2ccccc2n1,nt,nt,nt,7%,1%,?
[S-]C(=Nc1ccc(Cl)cc1)N[n+]1ccccc1,3%,-23,6.3µM*,6%,nt,4%
Cc1ccc(CCN2CC(C(=O)NCCN3CCCCCC3)CC2=O)cc1 (stereo not given),9%,-12,2%,-17%,-5%,11%
Clc1ccccc1OCc1nnc(-c2ccccc2Br)o1,-11%,-10,20µM*,17%,-26%,?
CCC(C)NC(=O)CSc1ccc(Cl)cc1 (stereo not given),-6%,-13,-17%,10%,9%[10 µM],1%
